The whole screen tested about 48,000 compounds, of which about 13,000 (27%) showed an effect of 50% or more. The list shows a part of the results.

The test system of this assay is Wolbachia pipientis. The experiment in a line: Anti-Wolbachia Cell-Based Screen. It counts as functional. As to conditions: 5 µM. More on the design: scale not given: in the data most compounds retested in dose-response had high values.
In the case of `CCc1nc2c(N3CCCC(c4nccn4CCOC)C3)ncnc2o1` (stereo not given), the “Percent Effect” value is given as -3.273%. Then `Cc1nc(C)c(CC(=O)Nc2ncc(C)s2)c(=O)[nH]1`, with -6.358%; and `COCCC1(CO)CCCN(Cc2ccc(F)c(C)c2)C1` (stereo not given), with -0.7036%; and `Cc1cc(C(=O)N2C[C@@H](CN3CCOCC3)C[C@H](CO)C2)nc(C)n1`, with -2.252%. With `COC(=O)c1cccc(S(=O)(=O)NC(=O)c2ccccc2F)c1`, the “Percent Effect” value is on record as 8.807%.

Turning to `CN(C)C(=O)CN1CCN(C(=O)C2CSc3ccccc3O2)CC1` (stereo not given), the “Percent Effect” value is on record as -6.188%.

Regarding `CC(C)n1cc(S(=O)(=O)NCCc2nnc3ccccn23)cn1`, the “Percent Effect” value is recorded as -12.48%. On to `Cc1ccc2c(c1)C1(CCNCC1)CC2OCC1CC1` (stereo not given), for which the “Percent Effect” value is reported as 7.08%.

Regarding `CN(C)C(=O)c1cccnc1SCc1ccccc1Cl`, the “Percent Effect” value came to 128.1%. Then `CCn1ccc(C(=O)NCCCN2CCOCC2)n1`, with -2.896%; and `Clc1snnc1CN1CCCC(Cn2cncn2)C1` (stereo not given), with 3.779%; and `CCc1cnc(N)nc1NCc1ccc(OC)c(OC)c1`, with -14.4%. Then `Cn1cc(CN2CCCC3(CCN(c4nncs4)C3)C2)cn1.O=C(O)C(F)(F)F` (stereo not given), with -2.653%. `Cc1cccc(CNCc2ccc(NC(=O)NC(C)C)cc2)c1`: the “Percent Effect” value is 97.74%. In the case of `CC(C)CCC(=O)NCc1ccc(N2CCCCC2)cc1`, the “Percent Effect” value was 9.507%. In the case of `O=C(CN1CCS(=O)(=O)CC1)NC1CCCOc2ccccc21` (stereo not given), the “Percent Effect” value is given as 0.4653%. With `CC(=O)N(Cc1noc(C)n1)C1CCN(Cc2ccccc2C#N)C1` (stereo not given) the figure was -0.5328%; with `COc1cccc(CN2CCCC2c2cncc(Nc3nncs3)n2)c1` (stereo not given), 147.7%. As to `Cn1cnnc1C1CCCN(C(=O)COc2ccccc2Cl)C1` (stereo not given), the “Percent Effect” value was determined as 152.2%. With `O=C(CO[C@@H]1CC[C@H]2[C@H]1OCCN2CC1CCOCC1)N1CCCC1.O=C(O)C(F)(F)F`, the “Percent Effect” value is -8.196%. Regarding `Cc1nc2c(c(NC(C)C)n1)CCN(C(=O)CCO)CC2`, the “Percent Effect” value is on record as 103%. For `COc1ccc(CNC(=O)NC2CCN(CC(F)F)CC2)cc1C`, the “Percent Effect” value was 8.282%. Take `COc1nc(C)c(C(=O)N2CCc3[nH]nc(C4CCCC4)c3C2)s1`: the “Percent Effect” value worked out at -0.6209%. For `C=Cc1ccc(CN2CCCC3(CNC(=O)c4ccccc4O3)C2)cc1` (stereo not given), the “Percent Effect” value is 88.72%. Consider `CC(C)NC1CCc2c(ccc(=O)n2CC2CC2)C1.O=C(O)C(F)(F)F` (stereo not given), for which the “Percent Effect” value is given as -1.359%. Regarding `COc1coc(CN2CCCC3(CCC(=O)N(CC4CC4)C3)C2)cc1=O` (stereo not given), the “Percent Effect” value was -7.938%. With `COCCOc1ccccc1C(=O)NCCN(C)C(C)C` the figure was 86.22%; with `O=C(NCCNc1ncccn1)N1CCc2ccccc2C1`, 8.02%. As to `Cc1noc(C)c1CN1CCC(NC(=O)OC(C)(C)C)CC1`, the “Percent Effect” value came to -1.462%. For `CCCc1n[nH]c(C2CN(Cc3nnc(C4CC4)o3)CCO2)n1` (stereo not given), the “Percent Effect” value is recorded as -2.84%. Turning to `Cc1noc(C)c1CNC(=O)C(C)Oc1ccccc1F` (stereo not given), the “Percent Effect” value is recorded as -0.2471%. As to `Fc1ccc(OC2CCN(Cc3nnc(-c4ccco4)o3)CC2)cc1`, the “Percent Effect” value was 0.5253%. With `CC(=O)N1CCCCC1c1nnc2n1CCNC2` (stereo not given) the figure was 131%; with `COc1ccc(S(N)(=O)=O)cc1C(=O)N(C)Cc1cc(C)on1`, 5.855%; with `COCCN1CCN(C(=O)N2CCCC2)Cc2ccc(C)nc21.O=C(O)C(F)(F)F`, 6.866%.

These data come from ChEMBL document CHEMBL3988442, “University of Dundee, Small-Polar-MMV Screening Library” (2021).
